Measured values: PubChem BioAssay (NCI)
“And” between values parts separate entries of the source, which are not always exact repeats. Equal entries are not always repeated. The panel holds about 83,000 compounds, 20% with a hit somewhere; the sample as a whole holds those more often.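 Interpretation: 100, growth as untreated; towards 0, rising growth inhibition; 0, no net growth; 0 to -100, cell death. Compounds scoring below 10 were considered active.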 The source made the active and inactive calls.

Key:
Experiment in all cases: NCI-60 one-dose screen, 48 h (100 = growth as untreated, 0 = no growth, -100 = all killed)
Conditions in all cases: 10 µM unless noted
SR leukemia = test system: SR leukemia
RPMI-8226 leukemia = test system: RPMI-8226 leukemia
OVCAR-8 ovarian = test system: OVCAR-8 ovarian
OVCAR-5 ovarian = test system: OVCAR-5 ovarian
OVCAR-4 ovarian = test system: OVCAR-4 ovarian
SK-OV-3 ovarian = test system: SK-OV-3 ovarian
IGROV1 ovarian = test system: IGROV1 ovarian
OVCAR-3 ovarian = test system: OVCAR-3 ovarian
HS 578T breast = test system: HS 578T breast
NCI/ADR-RES ovarian = test system: NCI/ADR-RES ovarian

CCN(CC)CCCC(C)N(Cc1ccccc1)CC(O)c1ccc(Cl)cc1 (stereo not given)
growth (SR leukemia): 119% (inactive) and 98.1% (inactive) | growth (RPMI-8226 leukemia): 99.9% (inactive) and 96.7% (inactive) | growth (OVCAR-8 ovarian): 105% (inactive) and 102% (inactive) | growth (OVCAR-5 ovarian): 91.2% (inactive) | growth (OVCAR-4 ovarian): 116% (inactive) and 112% (inactive) | growth (SK-OV-3 ovarian): 94.4% (inactive) and 102% (inactive) | growth (IGROV1 ovarian): 113% (inactive) and 101% (inactive) | growth (OVCAR-3 ovarian): 109% (inactive) and 100% (inactive) | growth (HS 578T breast): 93.8% (inactive) and 111% (inactive) | growth (NCI/ADR-RES ovarian): 108% (inactive) and 98.3% (inactive)

Cc1ccc2nc3c(nc2c1)-c1cccc2cccc-3c12
growth (SR leukemia): 64.9% (inactive) | growth (RPMI-8226 leukemia): 89.9% (inactive) | growth (OVCAR-8 ovarian): 69.6% (inactive) | growth (OVCAR-5 ovarian): 94.6% (inactive) | growth (OVCAR-4 ovarian): 92% (inactive) | growth (SK-OV-3 ovarian): 112% (inactive) | growth (IGROV1 ovarian): 63.9% (inactive) | growth (OVCAR-3 ovarian): 88.1% (inactive) | growth (HS 578T breast): 92.9% (inactive) | growth (NCI/ADR-RES ovarian): 86.1% (inactive)

Nc1nc2ncc(CNc3ccc(C(=O)N[C@@H](CCc4nn[nH]n4)C(=O)O)cc3)nc2c(=O)[nH]1
growth (SR leukemia): 95.6% (inactive) | growth (RPMI-8226 leukemia): 106% (inactive) and 95.5% (inactive) | growth (OVCAR-8 ovarian): 106% (inactive) and 90.2% (inactive) | growth (OVCAR-5 ovarian): 88.3% (inactive) and 103% (inactive) | growth (OVCAR-4 ovarian): 100% (inactive) and 116% (inactive) | growth (SK-OV-3 ovarian): 103% (inactive) and 104% (inactive) | growth (IGROV1 ovarian): 99.6% (inactive) and 106% (inactive) | growth (OVCAR-3 ovarian): 98.6% (inactive) and 113% (inactive) | growth (HS 578T breast): 110% (inactive) and 95.3% (inactive) | growth (NCI/ADR-RES ovarian): 103% (inactive) and 101% (inactive)

OCCN1CCN(CCCN2c3ccccc3Sc3ccc(Cl)cc32)CC1
growth (SR leukemia): 36.6% (inactive) | growth (RPMI-8226 leukemia): 37.6% (inactive) and 68.9% (inactive) | growth (OVCAR-8 ovarian): 89.3% (inactive) and 107% (inactive) | growth (OVCAR-5 ovarian): 61.3% (inactive) and 90.7% (inactive) | growth (OVCAR-4 ovarian): 74.2% (inactive) and 69.8% (inactive) | growth (SK-OV-3 ovarian): 70% (inactive) and 87.5% (inactive) | growth (IGROV1 ovarian): 47.7% (inactive) and 57.8% (inactive) | growth (OVCAR-3 ovarian): 83% (inactive) and 81.5% (inactive) | growth (HS 578T breast): 63.1% (inactive) and 72.3% (inactive) | growth (NCI/ADR-RES ovarian): 60.9% (inactive) and 76% (inactive)

Cc1cc(O)c2c(c1)C(=O)c1cc(O)cc(O)c1C2=O
growth (SR leukemia): 108% (inactive) and 86% (inactive) | growth (RPMI-8226 leukemia): 75.8% (inactive) and 74.3% (inactive) | growth (OVCAR-8 ovarian): 92.7% (inactive) | growth (OVCAR-5 ovarian): 68% (inactive) and 95.6% (inactive) | growth (OVCAR-4 ovarian): 55% (inactive) and 68.5% (inactive) | growth (SK-OV-3 ovarian): 102% (inactive) and 84.8% (inactive) | growth (IGROV1 ovarian): 65.9% (inactive) and 101% (inactive) | growth (OVCAR-3 ovarian): 84.1% (inactive) and 95.9% (inactive) | growth (HS 578T breast): 89.7% (inactive) and 88.9% (inactive) | growth (NCI/ADR-RES ovarian): 91.6% (inactive) and 101% (inactive)

CCN(CC)CCCC(C)Nc1cnc(C(=O)Nc2cc(F)cc3cccnc23)cn1 (stereo not given)
growth (SR leukemia): 2.84% (active) and 21.7% (inactive) | growth (RPMI-8226 leukemia): 75.1% (inactive) and 2.28% (active) | growth (OVCAR-8 ovarian): 60.5% (inactive) and -43.9% (active) | growth (OVCAR-5 ovarian): 77.1% (inactive) and -24.2% (active) | growth (OVCAR-4 ovarian): 12.2% (inactive) and -83.5% (active) | growth (SK-OV-3 ovarian): 98.3% (inactive) and 25.8% (inactive) | growth (IGROV1 ovarian): 41.7% (inactive) and -21.9% (active) | growth (OVCAR-3 ovarian): 5.41% (active) and -79.1% (active) | growth (HS 578T breast): 69.3% (inactive) and 13.7% (inactive) | growth (NCI/ADR-RES ovarian): 66.8% (inactive) and 11.6% (inactive)

COc1ccc2c(=O)cc(-c3ccccc3)[nH]c2c1
growth (SR leukemia): 4.49% (active) | growth (RPMI-8226 leukemia): 21.8% (inactive) and 2.02% (active) | growth (OVCAR-8 ovarian): 17.5% (inactive) and 8.21% (active) | growth (OVCAR-5 ovarian): 49.4% (inactive) and 46.3% (inactive) | growth (OVCAR-4 ovarian): 53.1% (inactive) and 36.7% (inactive) | growth (SK-OV-3 ovarian): 5.46% (active) and 23.9% (inactive) | growth (IGROV1 ovarian): 33.2% (inactive) | growth (OVCAR-3 ovarian): -47.7% (active) and -45.4% (active) | growth (HS 578T breast): 31.5% (inactive) and 58.9% (inactive) | growth (NCI/ADR-RES ovarian): -12.9% (active)
